Test results from paper PMC11006913.

Tests used:
Assay in all cases: PBM; 200 nM protein, PBS
Settings in all cases: dsDNA, one strand shown
HOXB4 [1] = molecular target: HOXB4 (Homo sapiens, UniProt P17483 148-234)
HOXA4 [2] = molecular target: HOXA4 (Homo sapiens, UniProt Q00056 201-287, W262R)
HOXB6 [3] = molecular target: HOXB6 (Homo sapiens, UniProt P17509 132-218, K202E)
HOXA4 [4] = molecular target: HOXA4 (Homo sapiens, UniProt Q00056 201-287, R217L)
HOXB4 [5] = molecular target: HOXB4 (Homo sapiens, UniProt P17483 148-234, V174I)
Sequence of HOXB4 (Homo sapiens, UniProt P17483 148-234, V174I) (P17483 148-234 V174I): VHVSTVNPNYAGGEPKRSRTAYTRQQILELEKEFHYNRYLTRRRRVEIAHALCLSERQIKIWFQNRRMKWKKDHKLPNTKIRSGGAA

ALX3 [6] = molecular target: ALX3 (Homo sapiens, UniProt O95076 139-225, N203Q)
Sequence of ALX3 (Homo sapiens, UniProt O95076 139-225, N203Q) (O95076 139-225 N203Q): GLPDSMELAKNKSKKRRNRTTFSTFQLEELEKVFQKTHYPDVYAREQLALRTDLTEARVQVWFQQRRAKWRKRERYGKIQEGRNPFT

HOXA4 [7] = molecular target: HOXA4 (Homo sapiens, UniProt Q00056 201-287)
Sequence of HOXA4 (Homo sapiens, UniProt Q00056 201-287) (Q00056 201-287): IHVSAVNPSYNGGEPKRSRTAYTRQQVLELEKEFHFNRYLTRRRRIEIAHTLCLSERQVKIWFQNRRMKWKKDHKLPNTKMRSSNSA

ALX3 [8] = molecular target: ALX3 (Homo sapiens, UniProt O95076 139-225)
Sequence of ALX3 (Homo sapiens, UniProt O95076 139-225) (O95076 139-225): as the sequence (O95076 139-225 N203Q) above, with Q65N counted along it

ALX3 [9] = molecular target: ALX3 (Homo sapiens, UniProt O95076 139-225, L168Q)
Sequence of ALX3 (Homo sapiens, UniProt O95076 139-225, L168Q) (O95076 139-225 L168Q): as the sequence (O95076 139-225 N203Q) above, with L30Q, Q65N counted along it

ALX3 [10] = molecular target: ALX3 (Homo sapiens, UniProt O95076 139-225, L168V)
Sequence of ALX3 (Homo sapiens, UniProt O95076 139-225, L168V) (O95076 139-225 L168V): as the sequence (O95076 139-225 N203Q) above, with L30V, Q65N counted along it

HOXA4 [11] = molecular target: HOXA4 (Homo sapiens, UniProt Q00056 201-287, W262F)
Sequence of HOXA4 (Homo sapiens, UniProt Q00056 201-287, W262F) (Q00056 201-287 W262F): as the sequence (Q00056 201-287) above, with W62F counted along it

ALX3 [12] = molecular target: ALX3 (Homo sapiens, UniProt O95076 139-225, N203S)
Sequence of ALX3 (Homo sapiens, UniProt O95076 139-225, N203S) (O95076 139-225 N203S): as the sequence (O95076 139-225 N203Q) above, with Q65S counted along it

HOXB6 [13] = molecular target: HOXB6 (Homo sapiens, UniProt P17509 132-218)
Sequence of HOXB6 (Homo sapiens, UniProt P17509 132-218) (P17509 132-218): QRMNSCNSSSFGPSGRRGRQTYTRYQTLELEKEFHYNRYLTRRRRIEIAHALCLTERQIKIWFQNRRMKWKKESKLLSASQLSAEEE

HOXA2 [14] = molecular target: HOXA2 (Homo sapiens, UniProt O43364 129-215, R185T)
Sequence of HOXA2 (Homo sapiens, UniProt O43364 129-215, R185T) (O43364 129-215 R185T): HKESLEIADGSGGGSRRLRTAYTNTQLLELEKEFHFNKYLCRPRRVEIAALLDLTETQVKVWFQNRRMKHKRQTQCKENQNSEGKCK

HOXA2 [15] = molecular target: HOXA2 (Homo sapiens, UniProt O43364 129-215, R185K)
Sequence of HOXA2 (Homo sapiens, UniProt O43364 129-215, R185K) (O43364 129-215 R185K): as the sequence (O43364 129-215 R185T) above, with T57K counted along it

PROP1 [16] = molecular target: PROP1 (Homo sapiens, UniProt O75360 56-141)
Sequence of PROP1 (Homo sapiens, UniProt O75360 56-141) (O75360 56-141): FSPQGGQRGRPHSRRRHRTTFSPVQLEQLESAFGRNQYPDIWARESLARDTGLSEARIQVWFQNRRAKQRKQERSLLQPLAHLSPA

PROP1 [17] = molecular target: PROP1 (Homo sapiens, UniProt O75360 56-141, R99H)
Sequence of PROP1 (Homo sapiens, UniProt O75360 56-141, R99H) (O75360 56-141 R99H): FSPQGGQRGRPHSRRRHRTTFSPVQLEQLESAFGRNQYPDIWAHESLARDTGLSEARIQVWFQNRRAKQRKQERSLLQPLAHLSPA

VAX1 [18] = molecular target: VAX1 (Homo sapiens, UniProt Q5SQQ9 86-172)
Sequence of VAX1 (Homo sapiens, UniProt Q5SQQ9 86-172) (Q5SQQ9 86-172): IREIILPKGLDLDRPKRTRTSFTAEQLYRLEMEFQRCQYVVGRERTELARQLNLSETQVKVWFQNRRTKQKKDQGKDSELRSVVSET

PROP1 [19] = molecular target: PROP1 (Homo sapiens, UniProt O75360 56-141, F88S)
Sequence of PROP1 (Homo sapiens, UniProt O75360 56-141, F88S) (O75360 56-141 F88S): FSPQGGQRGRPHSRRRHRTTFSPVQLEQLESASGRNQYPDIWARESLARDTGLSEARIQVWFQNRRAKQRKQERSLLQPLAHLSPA

VAX1 [20] = molecular target: VAX1 (Homo sapiens, UniProt Q5SQQ9 86-172, T142I)
Sequence of VAX1 (Homo sapiens, UniProt Q5SQQ9 86-172, T142I) (Q5SQQ9 86-172 T142I): as the sequence (Q5SQQ9 86-172) above, with T57I counted along it

HOXA2 [21] = molecular target: HOXA2 (Homo sapiens, UniProt O43364 129-215, Y150S)
Sequence of HOXA2 (Homo sapiens, UniProt O43364 129-215, Y150S) (O43364 129-215 Y150S): as the sequence (O43364 129-215 R185T) above, with Y22S, T57R counted along it

HOXA2 [22] = molecular target: HOXA2 (Homo sapiens, UniProt O43364 129-215)
Sequence of HOXA2 (Homo sapiens, UniProt O43364 129-215) (O43364 129-215): as the sequence (O43364 129-215 R185T) above, with T57R counted along it

VAX1 [23] = molecular target: VAX1 (Homo sapiens, UniProt Q5SQQ9 86-172, K157R)
Sequence of VAX1 (Homo sapiens, UniProt Q5SQQ9 86-172, K157R) (Q5SQQ9 86-172 K157R): as the sequence (Q5SQQ9 86-172) above, with K72R counted along it

NKX2-6 = molecular target: T1, NKX2-6 (Homo sapiens, UniProt A6NCS4 118-204, R150C)
T1 sequence: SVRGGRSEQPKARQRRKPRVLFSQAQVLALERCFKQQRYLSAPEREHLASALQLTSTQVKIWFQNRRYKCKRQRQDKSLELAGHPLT

Sequence of HOXB4 (Homo sapiens, UniProt P17483 148-234) (P17483 148-234): as the sequence (P17483 148-234 V174I) above, with I27V counted along it
Sequence of HOXA4 (Homo sapiens, UniProt Q00056 201-287, W262R) (Q00056 201-287 W262R): as the sequence (Q00056 201-287) above, with W62R counted along it
Sequence of HOXA4 (Homo sapiens, UniProt Q00056 201-287, R217L) (Q00056 201-287 R217L): as the sequence (Q00056 201-287) above, with R17L counted along it
Sequence of HOXB6 (Homo sapiens, UniProt P17509 132-218, K202E) (P17509 132-218 K202E): as the sequence (P17509 132-218) above, with K71E counted along it

## CCAGGCAG
HOXB4 [1]
  binding signal: 7.62 upbm affinity estimate (log intensity, higher = more binding, comparable within an allelic series)
HOXA4 [2]
  binding signal: 9.9 upbm affinity estimate (log intensity, higher = more binding, comparable within an allelic series)
HOXB6 [3]
  binding signal: 9.02 upbm affinity estimate (log intensity, higher = more binding, comparable within an allelic series)
HOXA4 [4]
  binding signal: 9.88 upbm affinity estimate (log intensity, higher = more binding, comparable within an allelic series)
HOXB4 [5]
  binding signal: 7.62 upbm affinity estimate (log intensity, higher = more binding, comparable within an allelic series)
ALX3 [6]
  binding signal: 7.78 upbm affinity estimate (log intensity, higher = more binding, comparable within an allelic series)
HOXA4 [7]
  binding signal: 9.85 upbm affinity estimate (log intensity, higher = more binding, comparable within an allelic series)
ALX3 [8]
  binding signal: 7.65 upbm affinity estimate (log intensity, higher = more binding, comparable within an allelic series)
ALX3 [9]
  binding signal: 7.7 upbm affinity estimate (log intensity, higher = more binding, comparable within an allelic series)
ALX3 [10]
  binding signal: 7.82 upbm affinity estimate (log intensity, higher = more binding, comparable within an allelic series)
HOXA4 [11]
  binding signal: 9.95 upbm affinity estimate (log intensity, higher = more binding, comparable within an allelic series)
ALX3 [12]
  binding signal: 7.76 upbm affinity estimate (log intensity, higher = more binding, comparable within an allelic series)
HOXB6 [13]
  binding signal: 9.1 upbm affinity estimate (log intensity, higher = more binding, comparable within an allelic series)

## TAATGATA
HOXB4 [1]
  binding signal: 13.4 upbm affinity estimate (log intensity, higher = more binding, comparable within an allelic series)
HOXA4 [2]
  binding signal: 10.5 upbm affinity estimate (log intensity, higher = more binding, comparable within an allelic series)
HOXB6 [3]
  binding signal: 10 upbm affinity estimate (log intensity, higher = more binding, comparable within an allelic series)
HOXA2 [14]
  binding signal: 12.2 upbm affinity estimate (log intensity, higher = more binding, comparable within an allelic series)
HOXA4 [4]
  binding signal: 12.2 upbm affinity estimate (log intensity, higher = more binding, comparable within an allelic series)
HOXB4 [5]
  binding signal: 14.1 upbm affinity estimate (log intensity, higher = more binding, comparable within an allelic series)
HOXA2 [15]
  binding signal: 13.2 upbm affinity estimate (log intensity, higher = more binding, comparable within an allelic series)
HOXA4 [7]
  binding signal: 13.9 upbm affinity estimate (log intensity, higher = more binding, comparable within an allelic series)
PROP1 [16]
  binding signal: 9.99 upbm affinity estimate (log intensity, higher = more binding, comparable within an allelic series)
PROP1 [17]
  binding signal: 9.25 upbm affinity estimate (log intensity, higher = more binding, comparable within an allelic series)
VAX1 [18]
  binding signal: 12.7 upbm affinity estimate (log intensity, higher = more binding, comparable within an allelic series)
PROP1 [19]
  binding signal: 7.61 upbm affinity estimate (log intensity, higher = more binding, comparable within an allelic series)
VAX1 [20]
  binding signal: 12.5 upbm affinity estimate (log intensity, higher = more binding, comparable within an allelic series)
HOXA2 [21]
  binding signal: 11 upbm affinity estimate (log intensity, higher = more binding, comparable within an allelic series)
HOXA4 [11]
  binding signal: 11.6 upbm affinity estimate (log intensity, higher = more binding, comparable within an allelic series)
HOXA2 [22]
  binding signal: 12.3 upbm affinity estimate (log intensity, higher = more binding, comparable within an allelic series)
VAX1 [23]
  binding signal: 12.3 upbm affinity estimate (log intensity, higher = more binding, comparable within an allelic series)

## ACCGCCGG
HOXB4 [1]
  binding signal: 7.71 upbm affinity estimate (log intensity, higher = more binding, comparable within an allelic series)
HOXA4 [2]
  binding signal: 9.74 upbm affinity estimate (log intensity, higher = more binding, comparable within an allelic series)
HOXA2 [14]
  binding signal: 7.21 upbm affinity estimate (log intensity, higher = more binding, comparable within an allelic series)
HOXA4 [4]
  binding signal: 9.58 upbm affinity estimate (log intensity, higher = more binding, comparable within an allelic series)
HOXB4 [5]
  binding signal: 7.62 upbm affinity estimate (log intensity, higher = more binding, comparable within an allelic series)
NKX2-6
  binding signal: 9.49 upbm affinity estimate (log intensity, higher = more binding, comparable within an allelic series)
ALX3 [6]
  binding signal: 7.72 upbm affinity estimate (log intensity, higher = more binding, comparable within an allelic series)
HOXA2 [15]
  binding signal: 10.2 upbm affinity estimate (log intensity, higher = more binding, comparable within an allelic series)
HOXA4 [7]
  binding signal: 9.85 upbm affinity estimate (log intensity, higher = more binding, comparable within an allelic series)
ALX3 [8]
  binding signal: 7.95 upbm affinity estimate (log intensity, higher = more binding, comparable within an allelic series)
VAX1 [18]
  binding signal: 7.52 upbm affinity estimate (log intensity, higher = more binding, comparable within an allelic series)
ALX3 [9]
  binding signal: 7.7 upbm affinity estimate (log intensity, higher = more binding, comparable within an allelic series)
ALX3 [10]
  binding signal: 7.65 upbm affinity estimate (log intensity, higher = more binding, comparable within an allelic series)
VAX1 [20]
  binding signal: 7.48 upbm affinity estimate (log intensity, higher = more binding, comparable within an allelic series)
HOXA2 [21]
  binding signal: 10.4 upbm affinity estimate (log intensity, higher = more binding, comparable within an allelic series)
HOXA4 [11]
  binding signal: 9.75 upbm affinity estimate (log intensity, higher = more binding, comparable within an allelic series)
ALX3 [12]
  binding signal: 7.69 upbm affinity estimate (log intensity, higher = more binding, comparable within an allelic series)
HOXA2 [22]
  binding signal: 7.23 upbm affinity estimate (log intensity, higher = more binding, comparable within an allelic series)
VAX1 [23]
  binding signal: 7.38 upbm affinity estimate (log intensity, higher = more binding, comparable within an allelic series)
